Assay results as given in PubChem BioAssay AID1159580 (chemical genetic matrix, 2015).
Values joined by “and” are separate entries in the source; they are usually repeats but may differ in a detail not shown here. Equal entries are not always repeated. Among all 5,500 compounds or so, about 2,000 (36%) were called active. Roughly 18% stayed inconclusive and do not appear here. No stated cut-off is given here; in the data, active means normalized growth mostly below about 0.91 (no sharp cut-off); inconclusive means no clear call, values can overlap the other calls; inactive means mostly above about 0.92. The list shows a part of the results.

Experiment: chemical genetic growth profiling, strain panel (AID 1159580);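 further: tested at 20 µM; growth read once vehicle control cultures reached saturation at 30 °C; 1 = growth at the plate median or of vehicle wells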
Settings: S. cerevisiae deletion strains, growth OD

Measured: normalized growth

CCCc1cc(=O)[nH]c(=S)[nH]1
inactive: locus YAL013W, strain DEP1, stronger effect = lower value 1.02 | locus YAL021C, strain ccr4, stronger effect = lower value 1.02 | locus YAL026C, strain drs2, stronger effect = lower value 1.03 | locus YAL030W, strain snc1, stronger effect = lower value 1.02 | locus YBL061C, strain skt5, stronger effect = lower value 1.03 | locus YBR009C, strain hhf1, stronger effect = lower value 1.02 | locus YBR021W, strain FUR4, stronger effect = lower value 0.987 | locus YBR023C, strain chs3, stronger effect = lower value 1.02 | locus YBR171W, strain sec66, stronger effect = lower value 1.04 | locus YBR229C, strain ROT2, stronger effect = lower value 1 | locus YBR231C, strain swc5, stronger effect = lower value 1 | locus YBR279W, strain paf1, stronger effect = lower value 0.988 | locus YCL011C, strain gbp2, stronger effect = lower value 1.01 | locus YCL016C, strain dcc1, stronger effect = lower value 1.01 | locus YCL029C, strain bik1, stronger effect = lower value 0.994 | locus YCL069W, strain vba3, stronger effect = lower value 1.02 | locus YCR088W, strain abp1, stronger effect = lower value 1.01 | locus YDL005C, strain med2, stronger effect = lower value 1.03 | locus YDL035C, strain GPR1, stronger effect = lower value 1.01 | locus YDL040C, strain nat1, stronger effect = lower value 1.01 | locus YDL074C, strain BRE1, stronger effect = lower value 1.03 | locus YDL101C, strain DUN1, stronger effect = lower value 1.01 | locus YDL134C, strain PPH21, stronger effect = lower value 1.01 | locus YDL185W, strain tfp1, stronger effect = lower value 1.02 | locus YDL192W, strain arf1, stronger effect = lower value 1 | locus YDR001C, strain nth1, stronger effect = lower value 1.01 | locus YDR069C, strain doa4, stronger effect = lower value 1.01 | locus YDR101C, strain arx1, stronger effect = lower value 0.985 | locus YDR137W, strain rgp1, stronger effect = lower value 1.02 | locus YDR150W, strain NUM1, stronger effect = lower value 1.01 | locus YDR159W, strain sac3, stronger effect = lower value 0.995 | locus YDR162C, strain NBP2, stronger effect = lower value 1.02 | locus YDR195W, strain ref2 0.999 | locus YDR297W, strain sur2, stronger effect = lower value 1.01 | locus YDR318W, strain mcm21, stronger effect = lower value 0.985 | locus YDR334W, strain swr1, stronger effect = lower value 1.03 | locus YDR335W, strain msn5, stronger effect = lower value 1.01 | locus YDR388W, stronger effect = lower value 0.989 | locus YDR392W, strain spt3, stronger effect = lower value 0.997 | locus YDR502C, strain sam2, stronger effect = lower value 0.989 | locus YEL003W, strain gim4, stronger effect = lower value 1.01 | locus YEL037C, strain rad23, stronger effect = lower value 1.03 | locus YEL061C, strain CIN8 (second series), stronger effect = lower value 1.03 | locus YEL061C, strain CIN8, stronger effect = lower value 1.01 | locus YER015W, strain faa2, stronger effect = lower value 1.01 | locus YER016W, strain bim1, stronger effect = lower value 1 | locus YER110C, stronger effect = lower value 0.991 | locus YER111C, strain swi4, stronger effect = lower value 1 | locus YER155C, strain BEM2 (second series), stronger effect = lower value 1.04 | locus YER155C, strain BEM2, stronger effect = lower value 1.01 | locus YER167W, strain BCK2, stronger effect = lower value 1.01 | locus YFR010W, strain ubp6, stronger effect = lower value 1.02 | locus YGL078C, strain dbp3, stronger effect = lower value 0.996 | locus YGL086W, strain mad1, stronger effect = lower value 0.987 | locus YGL167C, strain pmr1, stronger effect = lower value 1.02 | locus YGL173C, strain kem1, stronger effect = lower value 1.04 | locus YGL227W, strain vid30, stronger effect = lower value 1.03 | locus YGL240W, strain doc1, stronger effect = lower value 1 | locus YGL248W, strain PDE1, stronger effect = lower value 1.01 | locus YGL253W, strain hxk2, stronger effect = lower value 0.995 | locus YGR078C, strain PAC10, stronger effect = lower value 1 | locus YGR135W, strain pre9, stronger effect = lower value 0.994 | locus YGR229C, strain SMI1, stronger effect = lower value 1.02 | locus YGR252W, strain gcn5, stronger effect = lower value 0.901 | locus YHR013C, strain ard1, stronger effect = lower value 1.09 | locus YHR027C, strain rpn1, stronger effect = lower value 1.01 | locus YHR030C, strain SLT2, stronger effect = lower value 1.02 | locus YHR079C, strain IRE1 (second series), stronger effect = lower value 0.983 | locus YHR079C, strain IRE1, stronger effect = lower value 1.03 | locus YHR094C, strain hxt1, stronger effect = lower value 0.993 | locus YHR129C, strain ARP1, stronger effect = lower value 1.02 | locus YHR142W, strain chs7, stronger effect = lower value 1.05 | locus YHR200W, strain rpn10, stronger effect = lower value 1.01 | locus YIL066C, strain RNR3, stronger effect = lower value 1 | locus YIL073C, strain SPO22, stronger effect = lower value 0.955 | locus YIL125W, strain kgd1, stronger effect = lower value 1 | locus YIR030C, strain dcg1, stronger effect = lower value 0.998 | locus YJL092W, strain hpr5, stronger effect = lower value 1.02 | locus YJL095W, strain BCK1 (second series), stronger effect = lower value 1.02 | locus YJL095W, strain BCK1, stronger effect = lower value 1.01 and 0.999 | locus YJL115W, strain asf1, stronger effect = lower value 1.02 | locus YJL129C, strain trk1, stronger effect = lower value 1.01 | locus YJL134W, strain LCB3, stronger effect = lower value 1.01 | locus YJL154C, strain vps35, stronger effect = lower value 1 | locus YJL164C, strain tpk1, stronger effect = lower value 1.02 | locus YJL166W, strain qcr8, stronger effect = lower value 1.04 | locus YJL168C, strain set2, stronger effect = lower value 0.989 | locus YJL187C, strain SWE1 (second series), stronger effect = lower value 1.01 | locus YJR043C, strain POL32, stronger effect = lower value 1 | locus YJR066W, strain TOR1, stronger effect = lower value 0.971
